Screening results deposited in PubChem BioAssay by Broad Institute.
This is a sample that favours compounds with a hit; in the whole collection about 1.4% have one here.
C2C12 statin: suppression of simvastatin myotoxicity; rescue of ATP level, % at 7.49 µM; 330,000 tested, 0.78% active; C2C12 myotubes + simvastatin, ATP luminescence, 48 h; scaled: DMSO 0, geranylgeraniol control 100; AID 602340;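 active = mean ATP rescue above about 67%, or every replicate alone reaching that limit, limit read from the data, passing the limit was not always enough; inconclusive = no clear call, values can overlap the other calls; inactive = mean under the limit and some replicate under it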;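 also: myotubes were challenged with 10 µM simvastatin during compound exposure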
ARNT TACC3 PPI: disrupts binding between human ARNT and TACC3; AlphaScreen His-ARNT PAS-B/GST-TACC3 binding, luminescence; TACC3 fragment carries E629A point mutation; AID 623870; Q9Y6A5; 390,000 tested, 0.66% active; inhibition, % at 9.99 µM;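 active = mean inhibition of replicates at least 50% and at least half of replicates each reaching 50%; inconclusive = half or more replicates reach 50% but mean below 50%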
CFTR F508del cor: correctors of CFTR F508del function in bronchial epithelial cells. CFBE cells, YFP halide quenching; stimulated with forskolin plus potentiator P3; % fluorescence drop versus neutral controls. activity (quench increase), % at 7.58 µM. 350,000 tested, 0.36% active;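 active = mean added fluorescence quench of at least 8% versus neutral control, with both replicates also reaching 8%; inconclusive = only one of the mean or replicate conditions met; inactive = mean below 8% and not both replicates reaching 8%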;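 also: cells transiently co-express mutant CFTR-F508del with the halide-sensitive YFP; corrector assay measuring rescue of mutant channel to the surface after 24 h compound exposure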
PglD inh: blocks C. jejuni PglD acetyltransferase activity; purified PglD enzyme, DTNB colorimetric CoA detection; 360,000 tested, 0.098% active; inhibition, % at 12.5 µM; in the data active = inhibition above about 16%, passing the limit was not always enough; inconclusive = no clear call, values can overlap the other calls
Numbers stand for hits; i = inactive; ? = inconclusive; nt = no result given.

SMILES	C2C12 statin	ARNT TACC3 PPI	CFTR F508del cor	PglD inh
Cc1cccc(NC(=O)c2onc3c2CCCC3)n1	nt	i	i	i
O=C(CCN1CCCCC1)NCC[C@H]1CC[C@H](NS(=O)(=O)c2cccc(F)c2)[C@@H](CO)O1	i	i	i	i
Cn1nnnc1SCCOc1ccc(C#N)cc1	116	i	nt	i
C[C@@H]1CN([C@H](C)CO)C(=O)Cc2cc(NS(=O)(=O)c3cn(C)cn3)ccc2O[C@H]1CN(C)Cc1ccc(-c2ccccc2)cc1	?	nt	i	nt
CCOC(=O)N1CCN(c2cc(NCCC(=O)O)c3c4c(onc24)-c2ccccc2C3=O)CC1	i	58	nt	i
CCOC(=O)c1cnn(-c2ccccc2)c1-n1cccc1	107	i	nt	i
COc1ccc(C(=O)NC(=S)NNC(=O)c2cnccn2)cc1OC	nt	63	nt	i
O=C(Nc1nc2ccccc2s1)c1cc(-c2ccccc2)nn1-c1ccccc1	nt	i	i	i
C[C@H]1CN([C@@H](C)CO)C(=O)c2cc(NS(C)(=O)=O)ccc2O[C@H]1CN(C)CC1CCCCC1	i	nt	i	i
CN(C)C(=O)c1cccc(-c2ccc(C3[C@@H]4CN(S(=O)(=O)c5ccccc5F)C[C@H]3N4)cc2)c1 (some centres not stated)	nt	nt	i	nt
O=C1CC(c2ccccc2)CC2=C1C=Nc1ccccc1N2 (configuration not stated)	nt	i	9.2	nt
CO[C@H]1CN(C)C(=O)c2cc(NC(=O)C3CCC3)ccc2OC[C@@H](C)N(C)C[C@H]1C	i	i	i	i
COc1ccc(S(=O)(=O)Nc2ccc3c(c2)C(=O)N([C@@H](C)CO)C[C@@H](C)[C@H](CN(C)S(=O)(=O)c2cccs2)OCCCC[C@H](C)O3)cc1	i	i	i	i
NC(=O)c1ccc(NC(=O)CCC(=O)N2CCN(S(=O)(=O)c3ccc(Cl)cc3)CC2)cc1	nt	i	i	nt
CCOC(=O)Cc1nnc(NC(=O)C(CC)Sc2nncn2C)s1 (configuration not stated)	i	i	i	i
COc1ccccc1C#Cc1ccc2c(c1)[C@H]1[C@H](CCN1S(=O)(=O)c1cccc(C)c1)[C@H](CO)N2	nt	nt	i	nt
COCCN=c1scc(-c2cccs2)n1/N=C(\C)c1ccco1	i	46	i	i
Cc1cc(=O)[nH]c(N/N=C/c2ccccn2)n1	nt	i	nt	nt
O=C(C[C@H]1C[C@@H]2c3cc(NC(=O)c4cccnc4)ccc3O[C@@H]2[C@H](CO)O1)NC1CCCC1	nt	nt	i	nt
CCC1(C)Cc2ccccc2-c2nc[nH]c(=O)c21 (configuration not stated)	i	i	8.6	i
Cc1cc(C(=O)Nc2nc(-c3ccccn3)cs2)ccc1[N+](=O)[O-]	nt	i	i	nt
Cc1onc(-c2ccc3c(c2)OCO3)c1-c1ccc2[nH]ccc2c1	i	i	i	i
O=C(C[C@H]1CC[C@@H]2[C@H](COC[C@H](O)CN2CCC(F)(F)F)O1)NCc1ccc(Oc2ccccc2)cc1	72	i	i	i
COc1ccc(C(=O)N2c3ccccc3C=CC2C#N)cc1 (configuration not stated)	nt	nt	i	nt
COc1ccccc1NC(=O)N[C@@H]1CC[C@@H](CCn2cc(-c3cccnc3)nn2)O[C@H]1CO	i	i	i	i
SMILES	C2C12 statin	ARNT TACC3 PPI	CFTR F508del cor	PglD inh
S=C(NCCc1ccccc1)Nc1nccs1	i	i	9.2	i
O=c1nc(N/N=C/c2ccccn2)cn[nH]1	nt	64	i	nt
CCOC(=O)C(=CNCC(=O)OC)C(=O)OCC	107	i	nt	i
COc1ccccc1NC(=S)NNC(=O)c1nn(C)cc1Cl	i	56.8	nt	i
CCCc1cn([C@H]2C[C@@H]3O[C@@H](CO)CC[C@@H]3O[C@@H]2CCc2ccc(-c3ccc(OC)cc3)cc2)nn1	nt	nt	i	nt
CCOC(=O)CN1CC23C=CC(O2)C(C(=O)NC2CCCCC2)C3C1=O (configuration not stated)	107.5	i	nt	i
c1ccc(-c2csc3nnc(SCc4ccc5c(c4)OCCO5)n23)cc1	157	i	nt	i
Oc1cccnc1CCc1ccccc1	nt	i	nt	nt
C=CCn1c(=O)c(C(=O)Nc2cccnc2)c(O)c2ccccc21	96.2	i	nt	i
CCOC(=O)c1cnn(-c2ccc(C)cc2)c1N	i	i	nt	i
CS(=O)(=O)N1CCCCN2[C@H](C1)[C@H](c1ccc(C#Cc3ccccn3)cc1)[C@@H]2CO	nt	i	i	i
Cc1ccc(CSCC(=O)N2CCOCC2)cc1	104.2	i	nt	i
O=C1/C(=C/c2ccncc2)CCC/C1=C\c1ccncc1	250	i	i	i
O=c1c2[nH]c3cccc(Cl)c3c2ncn1CCN1CCCCC1	103	i	nt	nt
C[C@@H]1CCCCO[C@H](CN(C)S(=O)(=O)c2ccc(F)cc2)[C@@H](C)CN([C@@H](C)CO)C(=O)c2cc(NC(=O)Cc3ccccc3)ccc2O1	i	i	i	i
COCCNC(=O)Cc1ccc(F)cc1	nt	i	nt	nt
O=C(NCc1ccccc1Cl)c1cnccn1	67	i	nt	i
CCN(CC)CCn1nc2c3c(cccc3c1=O)-c1ccccc1-2	nt	i	17.7	nt
C/C(=N\NC(=O)c1ccccc1)c1c(C)[nH]n(-c2ccccc2)c1=O	i	42	nt	i
CCC(=O)N1[C@H](CN(C)C(C)=O)[C@@H](c2ccc(-c3cccc(F)c3)cc2)[C@@H]1CO	i	i	i	i
CC(C)(CSc1ncccn1)NS(=O)(=O)c1ccccc1	119.6	nt	i	i
CC(C)C(=O)Nc1ccc2c(c1)C(=O)N(C)[C@@H]1CC[C@H](CC(=O)NCc3ccccc3F)O[C@H]1CO2	i	i	i	i
COc1ccccc1-n1nnnc1SCC(=O)Nc1ccccc1	i	i	i	i
CCc1ccc(-c2nc(C(N)=O)c3[nH]c(=O)n(-c4ccccc4OC)c3n2)cc1	i	i	8.9	i
Cc1cc(N2CCC(C)CC2)c(F)cc1[N+](=O)[O-]	i	i	nt	i
SMILES	C2C12 statin	ARNT TACC3 PPI	CFTR F508del cor	PglD inh
O=C(Cc1cccnc1)N[C@@H]1CC[C@@H](CCn2cc(-c3ccccc3F)nn2)O[C@H]1CO	i	i	i	i
Cc1ccc(N(C(=O)Cn2nnc3ccccc32)C(C(=O)NCc2ccco2)c2ccc(C)o2)cc1 (configuration not stated)	130	i	nt	i
CCCN1CCN(C(=O)Nc2ccc(C(=O)OCC)cc2)CC1	109	i	nt	i
O=[N+]([O-])c1cc(Cl)c2cccnc2c1O	nt	46	i	nt
CCCCCC(=O)NC(=S)Nc1cccc(C(C)=O)c1	i	nt	i	i
C[C@@H]1CCCCO[C@@H](CN(C)CC2CCCCC2)[C@@H](C)CN([C@H](C)CO)C(=O)c2cc(NC(=O)Nc3cccc4ccccc34)ccc2O1	nt	i	i	i
Cc1ccccc1N(CC(=O)NC1CCCC1)C(=O)CS(=O)CC(=O)Nc1ccc2c(c1)OCO2 (configuration not stated)	127.0	i	nt	i
Cc1cc(CNC(=O)[C@H]2C[C@@H]2[C@H](NP(=O)(c2ccccc2)c2ccccc2)c2ccccc2)nn1C	nt	nt	i	nt
